PubChem BioAssay

Experiments:
[1] = tested on: Human papillomavirus type 1a protein E7 (residues 44-93); assay: small molecules binding HPV E7 44-93 – biochemical, small-molecule microarray, residues 44-93, 635 nm fluorescence, primary screen (AID 1108); conditions: fluorescence 635 nm, higher = more signal;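 further: E7 fragment applied at 1 µg/mL in TBST for 1 h at 4 C; score combines spot fluorescence with its signal to noise ratio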
[2] = hepatitis C replication reporter changes, two-sided – Huh7 cells, luciferase reporter, HCV replication inhibitor project, primary screen (AID 1109); conditions: Huh7 HCV replicon luciferase reporter, 48 h; higher = more signal;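 further: huh7 hepatoma cells harbouring a luciferase neomycin HCV replicon reporter; luciferase luminescence as measure of HCV replicon replication; test concentration not given here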
[3] = molecular target: Left-right determination factor 2 (Homo sapiens) (UniProt O00292); assay: small molecules binding LEFTY2 protein – biochemical, small-molecule microarray, 635 nm fluorescence scan, primary screen (AID 1110); conditions: higher = more signal
[4] = molecular target: Calmodulin-1 (Homo sapiens) (UniProt P0DP23); assay: small molecules binding calmodulin-1 with EGTA – biochemical, small-molecule microarray, Cy5-labelled CALM1, profiling panel (AID 1111); conditions: Cy5-CALM1 binding fluorescence, higher = more signal;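 further: labelled calmodulin applied in Tris saline Tween buffer holding calcium plus EGTA and DTT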
[5] = molecular target: Calmodulin-1 (Homo sapiens) (UniProt P0DP23); assay: small molecules binding Ca-loaded calmodulin-1 – biochemical, small-molecule microarray, Cy5-labelled CALM1, plus calcium, artefact control for SMM control-protein annotation, profiling panel (AID 1112); conditions: Cy5-CALM1 binding fluorescence, higher = more signal;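 further: score merges spot fluorescence with signal to noise from triplicate slides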
[6] = probe aWnt5a binding to arrayed compounds – biochemical, biotinylated probe, 635/667 nm fluorescence, primary screen (AID 1113); conditions: small-molecule microarray, higher = more signal;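 further: score merges 667 nm fluorescence intensity with signal-to-noise per printed feature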
[7] = probe aShh binding to arrayed compounds – biochemical, biotinylated probe, 635/667 nm fluorescence, primary screen (AID 1114); conditions: small-molecule microarray, higher = more signal;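 further: probe is biotin-labelled aShh protein from a stem cell growth factor screen; measures binding of labelled protein to compounds printed on the slide; score merges feature fluorescence at 667 nm with signal-to-noise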
[8] = probe aNog binding to arrayed compounds – biochemical, biotinylated probe, 635/667 nm fluorescence, primary screen (AID 1115); conditions: small-molecule microarray, higher = more signal;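 further: probe is biotinylated aNog protein used at 0.15 µg/mL for 1 h at 4 C; z-score combines 667 nm fluorescence of each spot with its signal to noise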
[9] = molecular target: Torsin-1A-interacting protein 1 (Homo sapiens) (UniProt Q5JTV8); assay: compound microarray binding of lysate hLAP1 – cell lysate, small-molecule microarray, COS7 lysate, 635/667 nm fluorescence, primary screen (AID 1116); conditions: 635 nm fluorescence, higher = more signal
[10] = molecular target: Alpha-bungarotoxin (Bungarus multicinctus) (UniProt P60615); assay: compounds binding labelled alpha-BTX control protein – biochemical, small-molecule microarray, Alexa647 label, 635/667 nm fluorescence, artefact control for SMM control protein annotation, profiling panel (AID 1117); conditions: alpha-BTX-A647 binding fluorescence, higher = more signal
Alpha-bungarotoxin (Bungarus multicinctus), sequence (P60615 whole entry, looked up): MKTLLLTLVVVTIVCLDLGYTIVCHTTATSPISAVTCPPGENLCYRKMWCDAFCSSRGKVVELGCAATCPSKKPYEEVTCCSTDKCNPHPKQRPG

Torsin-1A-interacting protein 1 (Homo sapiens), sequence (Q5JTV8 whole entry, looked up): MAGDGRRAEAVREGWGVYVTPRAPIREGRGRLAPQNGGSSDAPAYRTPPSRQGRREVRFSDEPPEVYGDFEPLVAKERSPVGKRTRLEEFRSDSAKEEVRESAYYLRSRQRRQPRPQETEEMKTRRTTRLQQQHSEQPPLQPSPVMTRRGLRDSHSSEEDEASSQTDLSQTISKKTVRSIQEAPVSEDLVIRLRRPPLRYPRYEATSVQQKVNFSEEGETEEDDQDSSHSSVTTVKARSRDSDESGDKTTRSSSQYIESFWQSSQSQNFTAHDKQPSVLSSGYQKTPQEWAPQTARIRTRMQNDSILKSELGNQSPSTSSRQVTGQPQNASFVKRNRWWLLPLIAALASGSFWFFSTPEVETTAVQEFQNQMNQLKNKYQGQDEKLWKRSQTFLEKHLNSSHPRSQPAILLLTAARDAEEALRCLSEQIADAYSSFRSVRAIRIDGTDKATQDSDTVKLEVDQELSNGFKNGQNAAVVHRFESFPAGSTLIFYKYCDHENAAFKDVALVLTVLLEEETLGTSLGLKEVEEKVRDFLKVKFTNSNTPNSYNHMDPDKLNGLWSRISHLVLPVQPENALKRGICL
Left-right determination factor 2 (Homo sapiens), sequence (O00292 whole entry, looked up): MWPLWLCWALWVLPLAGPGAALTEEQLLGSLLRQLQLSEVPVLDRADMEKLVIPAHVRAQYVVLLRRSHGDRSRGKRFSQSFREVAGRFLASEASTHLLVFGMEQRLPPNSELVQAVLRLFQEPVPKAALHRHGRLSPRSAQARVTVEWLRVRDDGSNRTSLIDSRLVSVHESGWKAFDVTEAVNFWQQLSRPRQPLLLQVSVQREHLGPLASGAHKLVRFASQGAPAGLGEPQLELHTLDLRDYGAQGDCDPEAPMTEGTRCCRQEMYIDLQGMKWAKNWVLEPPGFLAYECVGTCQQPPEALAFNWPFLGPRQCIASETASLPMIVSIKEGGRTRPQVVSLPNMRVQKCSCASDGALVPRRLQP

| Structure (SMILES) | composite z-score [1] | z-score [2] | composite z-score [3] | composite z-score [4] | composite z-score [5] | composite z-score [6] | composite z-score [7] | composite z-score [8] | composite z-score [9] | composite z-score [10] |
| --- | --- | --- | --- | --- | --- | --- | --- | --- | --- | --- |
| CC(C)OC(=O)C=C1C[C@@H](c2ccc(C#N)cc2)O[C@@H](c2ccc(C#N)cc2)O1 | 1.45 | -2.19 | 0.701 | 0.857 | 0.621 | 0.178 | 0.0875 | 0.229 | 1.22 | 1.09 |
| C[C@@H](c1ccccc1)N1C(=O)[C@H]2[C@H]3[C@H](O)[C@H](O)CC(=NNC(=O)OCc4ccccc4)[C@H]3CC[C@H]2C1=O | -0.269 | -2.23 | 0.495 | 0.12 | -0.726 | -0.0735 | 0.0815 | -0.0567 | 0.464 | 0.284 |
| CC(CCN1CCc2nc(-c3ccccc3)c(-c3ccccc3)cc2C1)=NO[C@H](C)c1cn([C@@H]2COC[C@H]2O)nn1 | 1.35 | -0.883 | 0.0738 | -0.307 | -0.46 | -0.0685 | -0.0553 | -0.025 | 0.438 | 0.872 |
| CCCCCCc1nc(CCCc2cc3c(c(CCCCCC)n2)[Si](C(C)C)(C(C)C)O[C@H]3c2ccccc2)cc2c1[Si](C(C)C)(C(C)C)O[C@H]2c1ccccc1 | 0.15 | -0.904 | 0.109 | 0.146 | -0.021 | -0.148 | -0.0626 | -0.213 | -0.0561 | 0.181 |
| COCCCNC(=O)[C@]1(Cc2ccccc2)N=C(c2ccc(OCCCO)cc2)O[C@@H]1c1ccccc1 | 1.09 | -1.05 | -0.248 | 1.81 | 0.213 | 0.201 | 0.299 | 1.89 | 1.84 | 1.32 |
| C=C(CCCC)C(=O)CC[C@@H](OC(C)=O)c1cccc(OCCO)c1 | -0.701 | -4.56 | 0.333 | -0.602 | -1.28 | -0.12 | -0.0227 | -0.0381 | 2.13 | -0.0603 |
| COCCCNC(=O)[C@]1(CCC(=O)OC(C)(C)C)N=C(c2ccc(OCCCO)cc2)O[C@@H]1c1ccccc1N=[N+]=[N-] | 1.45 | 0.971 | 0.197 | 1.88 | 0.671 | 0.183 | 0.0948 | 1.56 | 1.21 | 1.64 |
| C=CCOC(=O)[C@H]1[C@@H]2C(=O)O[C@@H](c3ccccc3)[C@@H](c3ccccc3)N2[C@@H](c2ccc(OCCOC(=O)[C@H]3C[C@H]4C(=O)N[C@@H](Cc5ccccc5)C(=O)N4[C@H]3c3ccc(O)cc3)cc2)[C@]12C(=O)Nc1ccccc12 | 0.516 | -1.32 | 0.933 | 0.743 | 0.0731 | -0.0735 | -0.0709 | -0.112 | 0.985 | 1.46 |
| C#C[C@@H]1Oc2ccccc2S(=O)(=O)N2CCC[C@H]12 | -0.638 | 0.206 | 0.273 | -0.593 | -0.867 | 0.0391 | 0.0893 | 0.186 | 0.237 | -0.302 |
| CC(C)=C1C(=O)C(c2ccccc2)=C2CN3C(=O)N(CCc4ccccc4)C(=O)[C@]3(Cc3ccc(F)cc3)[C@H]21 | 0.891 | -0.864 | -1.67 | 0.327 | 0.32 | 0.229 | 0.0431 | -0.761 | -0.248 | -0.547 |
| C[C@H](c1ccccc1)N1C(=O)[C@H]2[C@@H]3C(=CC[C@H]2C1=O)C(=O)[C@H]1O[C@H]1[C@H]3O | -0.546 | -4.71 | 0.429 | -0.119 | -0.932 | -0.0405 | 0.0402 | -0.416 | 0.326 | -0.0114 |
| CCCCC(=C=CC[C@H](O)c1ccccc1OCCO)C[C@H](O)COCc1ccccc1 | -0.156 | -1.92 | -0.233 | 1.22 | 0.768 | -0.124 | -0.138 | 0 | 1.65 | 1.04 |
| CCOC(=O)[C@H](CC(C)C)NC(=O)CCC1CC(OC(=O)NCc2cccc3ccccc23)CC2(CCCC(COC(=O)NCCc3ccccc3OC)O2)O1 (stereo not given in full) | 1.38 | -1.24 | 0.488 | 1.3 | 0.371 | -0.124 | -0.214 | -0.335 | 0.607 | 0.588 |
| CC(CCN1CCc2nc(-c3ccccc3)c(-c3ccccc3)cc2C1)=NOC[C@@H](C)[C@H](OCc1ccccc1)C(C)C | -1.08 | -1.77 | -0.323 | -0.607 | 0.343 | -0.134 | -0.304 | -0.278 | -0.424 | 1.14 |
| COCCOC(=O)N1C(=O)[C@@]2(c3cc(C#CC4(O)CCCCCC4)ccc31)[C@H](C(=O)N1CCN(c3ncccn3)CC1)[C@H]1C(=O)O[C@H](c3ccccc3)[C@H](c3ccccc3)N1[C@@H]2c1ccc(OCCO)cc1 | 1.01 | -1.38 | 0.519 | 0.942 | 0.0751 | 0.0136 | 0.637 | 0.42 | 0.889 | 1.33 |
| CC(=O)OC[C@H]1O[C@H](CC=NOC[C@@H](C)[C@H](OCc2ccccc2)C(C)C)C=C[C@@H]1OC(C)=O | 0.16 | -0.854 | 0.455 | -0.47 | -0.499 | 0.0437 | -0.186 | -0.526 | -0.698 | -0.164 |
| C=COC[C@H]1CN2[C@@H](CC[C@@H](C)[C@@H]2c2ccc(Br)cc2)C(=O)O1 | 0.864 | 0.924 | 0.792 | 0.537 | -0.092 | -0.176 | -0.304 | -0.0286 | -0.415 | 0.166 |
